Screening results: PubChem BioAssay, National Center for Advancing Translational Sciences (NCATS)
Shown are actives, neighbours in structure and some others; about 2.4% of the full set was active somewhere.
D2 ag-1 = D2 dopamine receptor (human) agonism. P14416. HEK293 T-REx D2 cells, calcium flux agonist mode. activation, % at 2 µM. 340,000 compounds, 0.53% hits;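 active = activation over 3 SD above normal in the single-dose calcium agonist read, cut at about 30% in these data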; note: 0% is about no effect
Target sequence (P14416 whole entry, looked up): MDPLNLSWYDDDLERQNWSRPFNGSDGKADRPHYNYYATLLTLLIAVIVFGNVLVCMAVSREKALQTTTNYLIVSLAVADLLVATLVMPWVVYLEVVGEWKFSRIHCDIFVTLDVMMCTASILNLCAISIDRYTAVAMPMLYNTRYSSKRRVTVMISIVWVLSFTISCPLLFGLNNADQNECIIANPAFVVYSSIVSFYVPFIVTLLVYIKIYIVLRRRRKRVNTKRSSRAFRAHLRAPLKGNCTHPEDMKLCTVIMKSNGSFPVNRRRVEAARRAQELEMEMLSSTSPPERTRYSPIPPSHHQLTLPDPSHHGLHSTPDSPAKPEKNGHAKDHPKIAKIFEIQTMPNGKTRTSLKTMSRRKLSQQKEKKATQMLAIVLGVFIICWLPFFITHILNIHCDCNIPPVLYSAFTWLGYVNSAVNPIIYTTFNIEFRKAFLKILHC
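Tetracycline-induced HEK293 Trex cells with D2 receptor force-coupled to calcium signaling, plated overnight at 30 C and loaded with no-wash calcium dye. Calcium flux read kinetically for 180 s after compound addition; responses flag agonists.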
D2 PAM-1 = D2 dopamine receptor (human) potentiation; P14416; HEK293 T-REx D2, calcium flux, EC20 dopamine potentiation; potentiation, % at 10 µM; 340,000 compounds, 0.34% hits;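 active = potentiation over 3 SD above the plate norm, cut at about 30% in these data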; note: 0% is about no effect
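Cells plated with tetracycline inducer and held overnight at 30 C; calcium dye loaded 30–90 min at room temperature; baseline taken, compound added and read 180 s; EC20 dopamine then added and read 180 s.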
D2 PAM-2 = human D2 receptor positive allosteric modulation; 360,000 compounds, 0.23% hits; potentiation, % (concentration not given with the values); P14416; DiscoveRx D2 beta-arrestin cells, luminescence, 90 min; 100% = 57 uM dopamine signal; AID 624464; in the data active = potentiation above about 50%; inconclusive = mostly about 30% to 49%
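PathHunter beta-arrestin assay in DiscoveRx D2 cells. Compounds were added with an EC20 of dopamine (50 nM final) for 90 min at 37 deg C. Luminescence was read 1 h after detection reagent, with 57 uM dopamine as the EC100 control.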
D2 antag = D2 dopamine receptor (human) antagonism | inhibition, % at 10 µM | 340,000 compounds, 2% hits | HEK293 TREx D2 cells, calcium flux, dopamine EC80; in the data active = inhibition above about 30%; inactive = below that, where a call was filed; note: 0% is about no effect
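HEK293 T-REx D2 cells, tet-induced, calcium dye no-wash. Cpd pintool add, 180 s kinetic, then EC80 DA, 180 s kinetic. Ca flux read.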
D2 ag-2 = activates the human D2 dopamine receptor | P14416 | DiscoveRx PathHunter D2 beta-arrestin, luminescence, 90 min; 100% = 57 uM dopamine signal | activation, % (no concentration beside the values) | 360,000 compounds, 0.084% hits; in the data active = activation above about 40%; inconclusive = between about 15% and that limit
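DiscoveRx PathHunter D2 beta-arrestin cells (2,100/well) attached overnight, then compound-stimulated 90 min at 37 C in HBSS/10 mM HEPES/0.1% Tween-20 buffer; beta-galactosidase complementation read by luminescence after 1 h at ambient temperature. Dopamine 57 uM final (EC100) as control.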
* = called active by the depositor; ? = inconclusive; . = no result given.

SMILES | D2 ag-1 | D2 PAM-1 | D2 PAM-2 | D2 antag | D2 ag-2
Cc1ccc(-n2ncc3c(N4CCCC4)ncnc32)c(C)c1 | 1.3 | -4.4 | -12.6 | 10.8 | -2.9
CCOc1ccc(CNC(=O)c2ccc3c(c2)nc2n3CCCCC2)cc1 | 0.3 | 2.8 | . | . | .
CCOc1ccc(C(=O)Nc2c3c(nn2C(C)(C)C)CSC3)cc1OCC | -0.2 | -6.5 | -6.5 | 30.1* | -3.7
COC(=O)C1=C(C(=O)OC)N2C=CC=CC2(C)C(C(=O)OC)=C1C(=O)OC (stereo not given) | -1.8 | -1.2 | -9.5 | 32.3* | -3.2
Cc1ccc(C2C=NN(c3ccccc3)C2=O)cc1 (stereo not given) | 0.8 | -11.9 | -0.3 | 11.3 | -5.2
Cc1nc(Cl)sc1C(=O)Nc1ccccc1Cl | -0.8 | 6.0 | 52.5* | -7.7 | 1.8
O=C(COc1ccccc1)NCCc1csc(-c2ccc(Cl)cc2)n1 | -1.0 | 8.4 | . | . | .
COc1cc2c(cc1OC)C1CCN3C(=O)CCC3N1CC2 (stereo not given) | . | . | -5.8 | . | 0.4
COc1ccccc1N1C(=O)CC(c2ccccc2)CC1=O | 1.5 | 12.5 | -12.9 | 4.8 | -3.6
COc1ccc(CC(=O)Nc2ccc(S(=O)(=O)NCC3CCCO3)cc2)cc1 (stereo not given) | -0.5 | 1.7 | -6.3 | 31.8* | 0.9
CCc1nc2ccc(C(=O)Nc3cccc(OC)c3)cn2c1N(C)CCCc1ccccc1 | . | . | -0.5 | . | -3.8
O=C(O)c1ccccc1C(=O)NC1Cc2ccccc2C1 | 35.5* | -11.5 | 3.6 | 6.4 | 1.1
Cn1c(=O)c(NC2CCCCC2)c2c3c(cccc31)C(=O)c1ccccc1-2 | 110.5* | -10.0 | -1.3 | 59.6* | 4.1
COc1cc(NC(C)=O)c2ncccc2c1NC(C)=O | 0.9 | 13.3 | -4.0 | 36.7* | -5.9
Cc1oc(-c2ccccc2F)nc1Cn1c(SCc2ccccc2F)nc2ccncc21 | 0.1 | 3.1 | . | . | .
O=C(O)CC(NC(=O)C1CCCCC1)c1cc([N+](=O)[O-])ccc1Cl (stereo not given) | 0.3 | 2.8 | -4.3 | -14.4 | -4.7
Cn1c(=O)c(/C=C/c2ccc(F)cc2)nc2ccccc21 | 0.3 | 4.6 | -9.5 | 7.6 | -1.8
NC(=O)c1nsc(C(=O)N(CC(=O)NCc2ccco2)c2ccccc2F)c1N | -0.3 | 32.6* | -3.8 | 7.8 | -3.1
COc1ccc(NC(=O)NNC(=O)CCc2ccc(O)c(O)c2)cc1OC | 39.0* | -8.9 | 2.4 | -7.9 | 8.9
CCOC(=O)C1=c2/c(=C/c3ccncc3)c(N)c(C(=O)OC)n2C(=O)C(c2ccncc2)S1 (stereo not given) | 2.2 | 12.0 | -9.8 | 5.3 | -4.4
COc1ccc(Cn2c(O)c(C=Nc3ccccc3C(=O)O)c3ccccc3c2=O)cc1 | -0.5 | 4.0 | 4.8 | 32.2* | 5.0
CN(C(=O)Cn1ncc2c1-c1ccccc1OC2)c1ccc(Br)cc1 | -0.2 | . | . | . | .
CCN(CC)CCNCc1ccc(-c2ccc(Cl)cc2)o1 | 0.5 | -23.7 | -29.6 | 33.4* | 0.7
Cn1c(=O)oc2cc(S(=O)(=O)N3CCOCC3)ccc21 | -0.5 | -13.0 | 20.5 | 45.9* | -0.1
N#CC(c1ccccc1)C(CC(=O)c1ccccc1)c1ccccc1 (stereo not given) | . | . | -5.5 | . | -1.8
SMILES | D2 ag-1 | D2 PAM-1 | D2 PAM-2 | D2 antag | D2 ag-2
COc1ccc(Cl)cc1C(=O)NCC(c1ccco1)N1CCCC1 (stereo not given) | -1.1 | -16.7 | -19.7 | 29.4 | -2.3
Cc1nc2nc(C)c(CCC(=O)NCCc3ccccc3)c(C)n2n1 | -1.0 | -3.6 | . | . | .
C/C(=N\NC(=O)c1ccccc1F)c1ccc2c(c1)Nc1ccccc1S2 | 0.1 | -2.5 | 87.2* | -4.4 | ?
Cc1sc(NC(=O)CCC(=O)O)c(C(N)=O)c1-c1ccccc1 | -0.3 | 3.7 | 15.3 | 47.5* | -0.4
COc1ccc(CCC(=O)NNC(=O)Nc2cc(Cl)ccc2C)cc1 | -0.5 | -1.2 | -12.5 | 33.0* | -7.8
O=C(NC1CC1)C1CCN(C2CCN(C(=O)Cc3ccc(F)cc3)CC2)CC1 | 2.0 | 12.8 | -2.3 | 34.4* | 0.5
Cc1nnc(SC(C)C(=O)Nc2ccc3ccccc3c2)[nH]c1=O (stereo not given) | -3.1 | . | 1.7 | -8.4 | -0.1
O=C(OCC(=O)N1CCCC1)c1c[nH]c2ccccc12 | -0.2 | 5.5 | -0.2 | 2.9 | -3.8
Cc1nc2c(c(C)c1CCC(=O)NCc1ccccc1)c(=O)n(C)c(=O)n2C | 0.3 | 1.6 | . | . | .
O=C(CCCCCn1c(=O)c2sccc2n(CC(=O)Nc2ccccc2F)c1=O)NCc1ccc2c(c1)OCO2 | -0.2 | -5.5 | . | . | .
COc1cc(C(C(=O)NC2CCCC2)N(C(=O)c2snc(C(N)=O)c2N)C2CCCC2)cc(OC)c1OC (stereo not given) | -0.6 | -1.1 | 5.1 | 31.6* | 5.8
COc1ccccc1C(=O)NC1CC2CCCC(C1)N2Cc1ccccc1 (stereo not given) | . | . | -39.3 | . | 2.8
Cn1c(=O)c(NCCO)c2c3c(cccc31)C(=O)c1ccccc1-2 | 126.4* | -25.9 | -7.7 | 82.4* | -3.9
CC(Oc1ccc(Br)cc1)C(=O)Nc1ccc(S(=O)(=O)Nc2nccs2)cc1 (stereo not given) | 2.0 | 1.8 | -2.9 | -3.5 | -1.6
CC(=O)NC(CC(=O)OCC(=O)N1c2ccccc2NC(=O)C1(C)C)c1ccccc1 (stereo not given) | -0.1 | -16.1 | -33.0 | 52.4* | -0.8
O=C(Nc1nccs1)C1CC(=O)N(Cc2ccco2)C1 (stereo not given) | 0.7 | 46.3* | 9.4 | -16.7 | -4.1
COc1ccc(C2=Nn3c(nnc3-c3ccccn3)SC2)cc1OC | 1.7 | 13.9 | -3.7 | -15.1 | -4.6
Cn1c(CS(=O)Cc2c(Cl)cccc2Cl)nnc1SCc1ccc(Cl)cc1 (stereo not given) | -1.3 | 11.1 | -9.6 | 31.0* | 0.1
CC(C)(Oc1ccc(Cl)cc1)C(=O)N1CCN(c2ccccn2)CC1 | -0.8 | 2.1 | -19.9 | 43.0* | -3.3
CC1CCN(CC(=O)NC2CCCCC2)CC1 | 33.6* | -13.3 | -3.1 | 16.3 | 0.9
O=C(Nc1cccc(C(F)(F)F)c1)c1ccc(Cn2cc(Br)cn2)o1 | 1.8 | -17.4 | -30.3 | 35.5* | -3.1
Cc1ccc(NC(=O)CS(=O)(=O)c2nc(-c3ccc(C)cc3)cn2-c2ccc(C)cc2)cc1 | 0.5 | -7.7 | . | . | .
O=C1S/C(=C\c2ccc(N3CCOCC3)o2)C(=O)N1c1ccccc1 | 30.7* | 5.1 | 0.0 | 3.8 | 1.4
COC(=O)CC1COc2ccccc2N1C(=O)c1ccc(C(C)(C)C)cc1 (stereo not given) | 33.0* | -18.0 | 59.1* | 6.6 | ?
COC(=O)c1ccc(O)cc1 | -0.6 | -0.9 | 0.3 | -9.1 | -0.5
CCCCn1c(N)c(N(Cc2ccccc2OC)C(=O)c2ccc([N+](=O)[O-])s2)c(=O)[nH]c1=O | 0.3 | -1.2 | 50.3* | -22.8 | ?
CC1CN(C(=O)c2cc3ccccc3cc2O)CC(C)O1 (stereo not given) | . | . | 6.5 | . | 2.6
